# Autophagy HCS – autophagy modulators in MEF cells, primary screen, imaging, high-content, MEF GFP-LC3. AID 463193, 2010. MEF GFP-LC3 puncta imaging; test concentration mostly 10 µM. calls only at 10 µM (by protocol). hit rate 0.98% among 190,000;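 active means percentage of spot-positive cells more than 3 SD above its plate mean, without a fluorescence outlier flag or 80% toxicity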;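 further: spot-positive cell cutoff set from DMSO-treated cells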
# eIF4E 4G PPI – eIF4E–eIF4G protein interaction inhibitors, primary screen, biochemical, uHTS, TR-FRET, eIF4GI fragment. inhibition, % at 21.7 µM. Eukaryotic translation initiation factor 4E (Mus musculus) + Eukaryotic translation …. TR-FRET eIF4E-eIF4GI(517-606) binding, 2 h. hit rate 0.37% among 220,000;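 active means inhibition above about 30%, limit read from the data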;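 further: 0% = full FRET control wells and 100% = background wells lacking eIF4GI fragment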
# INS promoter inh – inhibitors of insulin promoter-driven GFP, primary screen, imaging, TRM-6 cells (human fetal islet line), eGFP reporter, cell count. reporter expression induced with tamoxifen. inhibition, % at 2 µM. hit rate 0.9% among 130,000. AID 1273, 2008;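 active means inhibition above the mean plus 3 SD, with well images judged a real hit on visual review, cut at about 60% in these data, passing the limit was not always enough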
# Insulin prom up – insulin promoter activators in MIN6 cells, imaging, high-content screening, mouse beta cells. MIN6 insulin promoter-GFP reporter; stronger effect = higher value. z-score at 5 µM. hit rate 0.3% among 190,000. AID 1625, 2009;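 active means z-score above 3 at 5 µM with at least 500 cells counted in the well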
# PERK inhibitor – block of dimerizer-induced PERK translation repression, primary screen, PERK inhibitor project, CHO PERK-DD cells, SEAP luminescence, HTS. Eukaryotic translation initiation factor 2-alpha kinase 3 (Homo sapiens), Q9NZJ5. CHO PERK-DD fusion, SEAP luminescence translation reporter. inhibition, % at 5.6 µM. hit rate 0.17% among 220,000;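 active means inhibition above the mean inhibition of all tested compounds plus 3 SD, set separately per screening campaign, cut at about 2.9% in these data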;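 further: PERK kinase domain activated by AP20187 dimerizer at 100 nM; 0% = DMSO with dimerizer and 100% = rapamycin at 8.4 µM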
# * marks the source's active call; other numbers are inactive results; i = inactive; ? = inconclusive; nt = no result shown; + = active, no number; [ ] = remark or other dose. Sampled rows, rich in hits. Any-hit rate of the full collection: about 2%.
SMILES,Autophagy HCS,eIF4E 4G PPI,INS promoter inh,Insulin prom up,PERK inhibitor
COc1ccc(Br)c2oc(S)cc(=O)c12,i,2.6,71.4*,2.25,1.1
Cc1cc(N2CCN(S(=O)(=O)c3ccc4ccccc4c3)CC2)n2ncnc2n1,+,13.5,nt,-0.08,-0.6
O=C(CSc1ncn[nH]1)NCc1ccccc1,i,4.8,-8.1,5.42*,0.3
COc1cc(OC)cc(C(=O)NCc2cc(C)nc3ccccc23)c1,i,-0.3,0.0,-0.2,-0.3
O=C(O)c1ccc(Nc2nc(-c3ccccc3)c3ccccc3n2)cc1,+,0.8,nt,0.59,1.2
CN1C(=O)C2(c3ccccc31)c1c(oc3ccccc3c1=O)C(=O)N2CCO (centres undefined),nt,-2.7,nt,-0.18,-0.6
Cc1cccc(NNC(=O)c2c(F)cccc2Cl)c1,nt,-0.7,nt,1.75,1.0
O=[N+]([O-])c1ccc(C2Oc3ccccc3C3CC(c4ccccc4)=NN32)s1 (centres undefined),+,3.5,-79.0,0.69,0.2
Nc1ccccc1-c1nnc(SCc2ccccc2F)[nH]c1=O,i,33.0*[fluorescence artefact?],42.3,-0.29,0.7
C/C(CC(=O)Nc1cccnc1)=N\NC(=O)C(=O)Nc1cccc(C)c1,+,1.4,-28.6,-0.48,0.4
COc1ccc2[nH]c(=O)c(CN(CCN3CCCC3)C(=O)Nc3ccccc3Cl)cc2c1,nt,57.6*,nt,-0.92,nt
CC(C)Oc1ccc(/C=N/NC(=O)C(CSCc2ccccc2)NC(=O)c2ccc([N+](=O)[O-])cc2)cc1 (centres undefined),+,2.7,43.8,nt,-1.6
C=CCN(c1ccccc1C(=O)O)S(=O)(=O)/C=C/c1ccccc1,i,-1.4,nt,0.38,1.5
CCOc1ccc2[nH]c3c(N4CCN(c5ccccn5)CC4)ncnc3c2c1,+,-12.0,87.5*,nt,-1.4
CCOC(=O)c1c(NC(=O)c2cc(-c3ccc(O)cc3)on2)sc(C(C)=O)c1C,i,31.4*,0.0,0.06,0.5
COC(=O)c1ccc2c(=O)n(CCN3CCOCC3)c(SCC(=O)NCc3ccccc3)nc2c1,i,-2.8,37.5,nt,1.2
c1ccc2c(c1)OCc1cn[nH]c1-2,nt,50.7*,nt,-0.15,0.1
C=C(C)COc1ccc(-c2n[nH]c(C)c2-c2ccc(OC)c(OC)c2)c(O)c1,nt,-1.8,nt,-0.29,-1.7
Oc1ccc(N2CCN(C(c3ccccn3)c3nnnn3C3CCCC3)CC2)cc1 (centres undefined),i,0.7,nt,0.16,-0.7
COc1ccc(N(CCCN2C(=O)c3cccc4cccc(c34)C2=O)C(=O)c2ccncc2)cc1,i,-3.7,-70.0,-0.72,-0.2
COc1ccc(N(CC(=O)Nc2ccc(C)cn2)S(=O)(=O)c2c(C)noc2C)cc1,i,0.1,nt,-0.22,-1.4
COCCCNc1c2c3c(cccc3[nH]c1=O)C(=O)c1ccccc1-2,?,1.4,nt,nt,0.0
Cc1cc2ncn(/N=C/c3ccc([N+](=O)[O-])o3)c2cc1C,i,-4.4,-29.6,nt,0.2
CC(=O)Nc1ccc(S(=O)(=O)NC(C(=O)O)C(C)O)cc1 (centres undefined),nt,1.2,nt,0.66,0.6
Cc1ccc(CN2CCN(CC(=O)NCCCN3CCN(c4ccc(F)cc4)CC3)C2=O)cc1,i,11.0,-43.6,?,-1.3
SMILES,Autophagy HCS,eIF4E 4G PPI,INS promoter inh,Insulin prom up,PERK inhibitor
COc1ccc(-c2cn[nH]c2N)cc1,i,-1.3,-21.4,-0.7,2.2
C=CCn1c(SCC(=O)c2[nH]c(C)c(C(=O)OCC)c2C)nc2scc(-c3ccc(OC)cc3)c2c1=O,i,0.8,-180.0,0.37,0.3
Cc1cc(C)c(-n2c(SCCS(=O)(=O)c3ccc(F)cc3)n[nH]c2=O)c(C)c1,nt,-5.1,nt,nt,-0.6
O=C(CSc1nc2ncccc2[nH]1)c1cccc([N+](=O)[O-])c1,i,-0.6,45.2,-0.13,-0.3
CN(C)c1ccc(N=c2sc3ccccc3n2C)cc1,i,38.4*[fluorescence artefact?],13.0,nt,-0.8
COC(=O)c1ccc(-c2nc3ccccc3[nH]2)cc1,i,2.6,64.3*,0.28,0.5
Cc1ccc(NC(=O)COC(=O)CCc2c[nH]c(=O)[nH]2)cc1,i,-4.9,54.5,-0.58,4.0*
